HIV RNase H inh-1: HIV-1 RT RNase H inhibitors, primary screen, biochemical, fluorescence | 65,000 compounds, 1.9% hits | inhibition, % at 10 µM | RT-RNase H RNA/DNA duplex cleavage | AID 565, 2006 | Gag-Pol polyprotein (Human immunodeficiency virus type 1 group M subtype B (isolate …; in the data active = inhibition above about 50%
RmlC RmlD mix: RmlC and RmlD coupled enzyme inhibitors, primary screen, biochemical, 384-well, compound mixtures, retest | 110,000 compounds, 0.39% hits | AID 1532, 2009 | RmlC/RmlD coupled enzyme inhibition, 384-well mixture HTS | inhibition, % at 5.5 µM; in the data active = inhibition above about 30%, passing the limit was not always enough; inconclusive = no clear call, values can overlap the other calls
HIV RNase H inh-2: HIV-1 RT RNase H inhibitors, retest, confirmation, biochemical; 1,000 compounds, 39% hits; Recombinant RT RNase H, fluorescent RNA/DNA duplex cleavage; AID 651, 2007; inhibition, % at 10 µM; shares compounds with HIV RNase H inh-1; in the data active = inhibition above about 48%; inconclusive = no clear call, values can overlap the other calls
The depositor's hits bear a star; ? = inconclusive; . = no result shown. This excerpt belongs to a sample that is enriched for hits.

SMILES | HIV RNase H inh-1 | RmlC RmlD mix | HIV RNase H inh-2
O=C(NCCN1CCOCC1)c1ccc(F)cc1 | . | -2.3 | .
Cc1cc2cc(C)c3nnc(SCC(=O)N4CCc5ccccc54)n3c2cc1C | . | -10.0 | .
COC(=O)c1c(-c2cccnc2)csc1NC(=O)c1cc(C)on1 | 85.8* | -8.1 | ?
O=C(COc1ncnc2ccccc12)N1CCN(S(=O)(=O)c2ccc(Cl)cc2)CC1 | -3.7 | -11.4 | .
COc1cccc(C2(O)CCN(C(=O)Cc3cccnc3)CC2)c1 | . | 4.8 | .
CCc1ccccc1NC(=O)C(CC)Sc1nc2cc3c(cc2c(=O)n1Cc1ccco1)OCO3 (stereo not drawn) | 78.2* | -13.2 | -12.3
c1coc(-c2nnc(SCc3nc4ccccc4[nH]3)o2)c1 | -6.2 | -11.1 | .
COC(=O)C(c1cc(OC)c(O)c(OC)c1)(N1CCNC(C)C1)C(F)(F)F (stereo not drawn) | -9.7 | -0.9 | .
Cc1noc(C(=O)Nc2sc3c(c2C#N)CCC3)c1Cl | 66.6* | 10.4 | 8.9
Cn1c(/C=N/c2nc3ccccc3[nH]2)nc2ccccc21 | 2.7 | 11.8 | .
CCC(C)N(C(=O)Cn1nnc2ccccc21)C(C(=O)Nc1ccc(F)cc1)c1cccc(OC)c1 (stereo not drawn) | . | -4.7 | .
CC(C)(C)NC(=O)COC(=O)/C=C/c1ccccc1[N+](=O)[O-] | . | 5.4 | .
O=C(COc1ccc(Cl)cc1)Nc1ccc2oc(-c3ccncc3)nc2c1 | -1.2 | 11.8 | .
COc1cccc(NC(=O)N(CCCN2CCOCC2)C(C)c2cc3ccccc3o2)c1 (stereo not drawn) | . | 19.0 | .
Cc1nc(NC(=O)c2ccccc2)sc1C1(C)CC(c2ccc(OC(F)(F)F)cc2)=NO1 (stereo not drawn) | . | -1.5 | .
CCC(CC)c1nc(NCCC(=O)O)c2ccccc2n1 | 76.2* | 8.0 | 40.3
ONC(=Nc1ccccc1)C(=Nc1ccccc1)NO | 0.8 | -5.1 | .
Cc1cc(C)c(-c2noc(C(=O)OC(C)(C)C)c2C(=O)OC(C)(C)C)c(C)c1 | . | -6.7 | .
C/C(N)=C(/C#N)C(=O)CSc1nnc(Nc2cccc(C)c2C)s1 | -0.4 | -7.1 | .
Cc1cccc(NC(=O)c2ccccc2Br)n1 | 63.2* | 6.8 | 20.3
COC(=O)CN(c1ccccn1)S(=O)(=O)c1ccccc1 | 72.6* | 58.9 | 37.1
C=CCOC(=O)C1=C(C)NC(SCC)=C(C#N)C1c1ccc(Cl)cc1 (stereo not drawn) | . | 4.7 | .
Cc1ccc(-c2nn3c(C)nnc3s2)cc1NC(=O)c1ccc(-c2cccc(Cl)c2)o1 | 34.0 | -5.0 | .
CC(Oc1ccc(Cl)cc1Cl)c1nc(-c2ccc(NC(=O)c3ccco3)cc2)no1 (stereo not drawn) | . | -8.5 | .
CC(=O)C1=C(C)NC(SCC(N)=O)=C(C#N)C1c1cccnc1 (stereo not drawn) | 61.5* | 23.1 | 40.5
SMILES | HIV RNase H inh-1 | RmlC RmlD mix | HIV RNase H inh-2
Cc1cc(CSc2ccccc2)ccc1NC(=O)c1ccc(Cl)c([N+](=O)[O-])c1 | . | -10.4 | .
C=CCON1C(=O)c2ccccc2C1=O | . | -9.8 | .
Cc1nnsc1C(=O)NC1CCCCC1 | . | 3.5 | .
CCC(Oc1ccccc1)C(=O)N1CC(C)CC(C)C1 (stereo not drawn) | -29.2 | -26.6 | .
FC(F)(F)c1cc(-c2ccco2)nc(NCCc2ccccc2)n1 | . | -24.0 | .
CCCCCOc1ccc(C2C(C(C)=O)=C(C)Nc3ncnn32)cc1OC (stereo not drawn) | 64.2* | . | -10.0
Cn1c(=O)c(=O)n(C)c2cc(S(=O)(=O)N3CCOCC3)ccc21 | -21.5 | 0.1 | .
CCOC(=O)c1cnn(-c2cc(C)c3cc(C)cc(C)c3n2)c1N | 10.8 | . | .
CCOC(=O)C1=C(C)N(CCCC(=O)O)C(=O)NC1c1ccc(C(F)(F)F)cc1 (stereo not drawn) | . | 8.1 | .
Cc1ccc(C2CC(=O)NC(SCCC(C)C)=C2C#N)cc1 (stereo not drawn) | 65.1* | 3.0 | 9.6
CCN1C(=O)/C(=C2/Sc3ccc(OC)cc3N2C)SC1=Nc1ccc(C(C)=O)cc1 | 6.2 | . | .
COc1ccc(-c2ocnc2C(=O)Nc2ccccc2N2CCCCC2)cc1 | 76.3* | -23.5 | 45.5
COc1ccc(C(=O)Nc2ccc(Cl)cc2C(=O)NCc2ccco2)cc1 | . | 2.7 | .
COc1cccc(N2[C@@H](CC(C)=O)c3ccc(/C=C/C(C)=O)cc3S2(=O)=O)c1 | . | -10.7 | .
CCOc1ccc(NS(=O)(=O)c2ccc(NC(=O)C3CCCO3)cc2)cc1 (stereo not drawn) | . | -7.7 | .
Clc1ccc(-c2nnc3sc(-c4ccc(Br)o4)nn23)cc1 | 47.6 | 1.9 | .
Cc1cc(NC(=O)COC(=O)c2cc3c(s2)CCC(C)C3)no1 (stereo not drawn) | 19.5 | -10.8 | .
Cc1cc(NC(=O)c2ccc3c(c2)C(=O)N(C2CCCCC2)C3=O)no1 | 64.4* | 4.0 | 25.2
Cc1ccc(C2C(C#N)=C(N)SC(N)=C2C#N)c(C)c1 | 83.1* | -29.1 | 4.2

High-throughput results (PubChem BioAssay)
